Source: PubChem BioAssay (Tox21)
Records with an inconclusive call do not appear. Calls of active or inactive are those of the source. Unless noted, calls come from the whole dose curve; as a rule, active = well fitted curve in the direction sought with a large enough effect in the repeat runs; inconclusive = weak or mixed curves; inactive = no such curve, though single readings can be large; an effect the other way counts as inactive or inconclusive.

Columns and labels:
[1] = qHTS assay to identify small molecule agonists of the sonic hedgehog signaling (Shh) pathway (AID 1259368; calls by dose curve;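 note: NIH/3T3-derived 3T3Gli1-Luc cells carrying a stable Gli1-driven firefly luciferase reporter; series mostly up to about 92 µM; nearly all actives have a fitted effect of over 15% in size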)
Procedure, shortened: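 Read-out: firefly luciferase luminescence from a Gli1 response element reporter stably integrated in NIH/3T3-derived 3T3Gli1-Luc cells, measured 30 min at room temperature after reagent addition. Compound exposure lasted 24 hr at 37 C, 5% CO2.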

[2] = qHTS assay to identify small molecule antagonists of the sonic hedgehog signaling (Shh) pathway (AID 1259369; calls by dose curve; note: nearly all actives have a fitted effect of over 45% in size)
Procedure, shortened: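 Luminescence readout: firefly Luc under Gli1 response element in 3T3Gli1-Luc cells (NIH/3T3 clone). Antagonist mode, stimulation by conditioned medium; compound exposure 24hr at 37 C, 5% CO2.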

[3] = biological target: Estrogen receptor beta (Homo sapiens) (UniProt Q92731); assay: qHTS assay to identify small molecule agonists of the estrogen receptor beta (ER-beta) signaling pathway (AID 1259377; active = well fitted activation curve with a large enough effect in the signal ratio in the repeat runs, not every such curve was filed as active; the % refers to the signal ratio)
Chain of Estrogen receptor beta (Homo sapiens) (Q92731 whole entry, looked up): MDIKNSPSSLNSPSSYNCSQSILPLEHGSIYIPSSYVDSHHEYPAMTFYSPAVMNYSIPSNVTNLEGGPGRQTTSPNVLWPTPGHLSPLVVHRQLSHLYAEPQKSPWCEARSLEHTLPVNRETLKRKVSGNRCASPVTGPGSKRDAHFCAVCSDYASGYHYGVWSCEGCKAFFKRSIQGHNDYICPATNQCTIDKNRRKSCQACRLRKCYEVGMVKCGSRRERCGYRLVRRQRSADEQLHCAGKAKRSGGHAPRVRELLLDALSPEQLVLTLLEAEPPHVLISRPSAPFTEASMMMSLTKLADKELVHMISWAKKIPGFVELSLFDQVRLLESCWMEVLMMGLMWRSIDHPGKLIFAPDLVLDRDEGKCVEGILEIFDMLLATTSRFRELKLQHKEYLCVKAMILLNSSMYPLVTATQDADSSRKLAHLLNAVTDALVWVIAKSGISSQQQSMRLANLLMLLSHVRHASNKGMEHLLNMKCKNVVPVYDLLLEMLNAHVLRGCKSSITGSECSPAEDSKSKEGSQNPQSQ
Procedure, shortened: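 A UAS-controlled beta-lactamase reporter in ER-beta-UAS-bla HEK293T cells reports receptor activation. Compounds act for 16 hr at 37C in 2% charcoal-stripped serum, and a FRET substrate is read by fluorescence after 2 hours.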

[4] = qHTS assay to identify small molecule agonists of the androgen receptor (AR) signaling pathway in the presence of an antagonist - cell viability counter screen (AID 1259379);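 note: MDA-kb2 human breast cancer cells carrying an MMTV luciferase reporter; series mostly up to about 92 µM; nearly all actives have a fitted effect of over 25% in size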
Procedure, shortened: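 Viability counter screen: CellTiter-Fluor fluorescence, measured in the same wells as the luciferase read-out. MDA-kb2 cells, 3,000/well, with nilutamide at 3.0uM final and compounds at 15 concentrations, 16 hr at 37C, 0% CO2.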

[5] = qHTS assay to identify small molecule agonists of the estrogen receptor beta (ER-beta) signaling pathway - cell viability counter screen (AID 1259380); note: nearly all actives have a fitted effect of over 30% in size; note: potency is the fitted concentration of half-maximal effect
Procedure, shortened: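 Luminescence read-out (CellTiter-Glo, 30 min, room temp) taken in the same wells as the beta-lactamase reporter assay; ER-beta-UAS-bla HEK293T cells exposed to DMSO-dissolved compounds for 16 hr at 37C in 2% charcoal-stripped FBS medium.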

[6] = biological target: Estrogen receptor (Homo sapiens) (UniProt P03372); assay: qHTS assay to identify small molecule agonists of the estrogen receptor alpha (ER-alpha) signaling pathway in the presence of an antagonist (AID 1259383; calls by dose curve; note: top concentration of the series differs between compounds; nearly all actives have a fitted effect of over 15% in size)
Chain of Estrogen receptor (Homo sapiens) (P03372 whole entry, looked up): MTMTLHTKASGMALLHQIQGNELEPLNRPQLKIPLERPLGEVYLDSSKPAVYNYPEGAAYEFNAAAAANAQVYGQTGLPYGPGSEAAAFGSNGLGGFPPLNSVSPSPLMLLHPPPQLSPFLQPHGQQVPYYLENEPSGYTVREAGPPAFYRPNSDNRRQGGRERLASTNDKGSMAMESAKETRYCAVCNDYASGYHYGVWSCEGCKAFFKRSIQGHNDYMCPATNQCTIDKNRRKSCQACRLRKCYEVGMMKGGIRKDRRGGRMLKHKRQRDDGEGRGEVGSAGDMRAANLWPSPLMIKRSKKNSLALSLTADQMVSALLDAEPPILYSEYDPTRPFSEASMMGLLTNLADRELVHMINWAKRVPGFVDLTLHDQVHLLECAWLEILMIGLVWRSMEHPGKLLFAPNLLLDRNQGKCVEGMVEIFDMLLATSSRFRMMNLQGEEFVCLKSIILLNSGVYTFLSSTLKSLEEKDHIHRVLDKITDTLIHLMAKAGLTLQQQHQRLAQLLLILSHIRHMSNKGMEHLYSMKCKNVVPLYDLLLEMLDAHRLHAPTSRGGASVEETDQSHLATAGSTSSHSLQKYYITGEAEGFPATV
Procedure, shortened: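 Luciferase luminescence (ONE-Glo, 30min at room temperature) measured in VM7Luc4E2 cells after 22hr compound exposure at 15 concentrations, with 10.0nM ICI-182,780 final present; cells express endogenous ER-alpha and carry four EREs upstream of luciferase.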

[7] = qHTS assay to identify small molecule agonists or antagonists of the thyroid stimulating hormone receptor (TSHR) signaling pathway - wild type cell line counter screen (AID 1259384; calls by dose curve)
Procedure, shortened: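 Wild-type HEK293 cells were plated 18 h at 37 C/5% CO2, pin-dosed with compound plus Ro20-1724 medium, held 30 min at room temperature, then given cAMP-d2 and anti-cAMP-cryptate; fluorescence was read after 1 h. Fifteen concentrations, triplicate.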

[8] = biological target: Thyrotropin receptor (Homo sapiens) (UniProt P16473); assay: qHTS assay to identify small molecule antagonists of the thyroid stimulating hormone receptor (TSHR) signaling pathway (AID 1259385; calls by dose curve; note: nearly all actives have a fitted effect of over 20% in size)
Chain of Thyrotropin receptor (Homo sapiens) (P16473 whole entry, looked up): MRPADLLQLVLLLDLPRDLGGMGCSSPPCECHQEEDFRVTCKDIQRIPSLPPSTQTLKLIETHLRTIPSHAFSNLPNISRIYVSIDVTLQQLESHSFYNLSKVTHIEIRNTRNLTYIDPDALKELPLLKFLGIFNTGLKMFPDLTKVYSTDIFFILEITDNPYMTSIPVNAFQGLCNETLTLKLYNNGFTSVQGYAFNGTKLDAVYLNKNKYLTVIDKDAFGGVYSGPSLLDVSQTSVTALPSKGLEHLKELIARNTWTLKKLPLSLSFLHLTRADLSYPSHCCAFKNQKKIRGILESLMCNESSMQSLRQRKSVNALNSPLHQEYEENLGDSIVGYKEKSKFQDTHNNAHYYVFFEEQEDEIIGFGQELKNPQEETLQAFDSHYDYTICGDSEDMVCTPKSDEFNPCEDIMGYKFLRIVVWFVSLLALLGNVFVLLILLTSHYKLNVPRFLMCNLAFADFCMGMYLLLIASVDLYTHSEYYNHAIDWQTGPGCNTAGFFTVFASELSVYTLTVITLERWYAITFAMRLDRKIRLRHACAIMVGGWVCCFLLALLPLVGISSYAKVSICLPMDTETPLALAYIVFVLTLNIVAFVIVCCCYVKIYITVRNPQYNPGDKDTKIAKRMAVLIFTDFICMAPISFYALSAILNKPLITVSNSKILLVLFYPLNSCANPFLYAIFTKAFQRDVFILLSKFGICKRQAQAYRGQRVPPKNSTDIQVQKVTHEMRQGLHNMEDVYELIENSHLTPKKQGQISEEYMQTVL
Procedure, shortened: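 TSHR-HEK293 cells were plated and held 18 h at 37C/5% CO2, then given compound plus Ro20-1724 and stimulated with TSH at 1.5 ng/mL final. After 30 min at room temperature, cAMP was detected with cAMP-d2/anti-cAMP-cryptate (1 h) by fluorescence.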

[9] = qHTS assay to identify small molecule agonists of the estrogen receptor alpha (ER-alpha) signaling pathway in the presence of an antagonist - cell viability counter screen (AID 1259386);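 note: series mostly up to about 92 µM; cells exposed to compounds for 22 h at 37 °C before the viability read; nearly all actives have a fitted effect of over 30% in size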
Procedure, shortened: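 Read-out: CellTiter-Fluor fluorescence after 1hr reagent incubation, measured in the same wells as the luciferase readout. VM7Luc4E2 cells were exposed to 15 compound concentrations with 10.0nM ICI-182,780 for 22hr at 37C.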

[10] = biological target: Progesterone receptor (Homo sapiens) (UniProt P06401); assay: qHTS assay to identify small molecule agonists of the progesterone receptor (PR) signaling pathway (AID 1346784; calls by dose curve; note: nearly all actives have a fitted effect of over 30% in size)
Chain of Progesterone receptor (Homo sapiens) (P06401 whole entry, looked up): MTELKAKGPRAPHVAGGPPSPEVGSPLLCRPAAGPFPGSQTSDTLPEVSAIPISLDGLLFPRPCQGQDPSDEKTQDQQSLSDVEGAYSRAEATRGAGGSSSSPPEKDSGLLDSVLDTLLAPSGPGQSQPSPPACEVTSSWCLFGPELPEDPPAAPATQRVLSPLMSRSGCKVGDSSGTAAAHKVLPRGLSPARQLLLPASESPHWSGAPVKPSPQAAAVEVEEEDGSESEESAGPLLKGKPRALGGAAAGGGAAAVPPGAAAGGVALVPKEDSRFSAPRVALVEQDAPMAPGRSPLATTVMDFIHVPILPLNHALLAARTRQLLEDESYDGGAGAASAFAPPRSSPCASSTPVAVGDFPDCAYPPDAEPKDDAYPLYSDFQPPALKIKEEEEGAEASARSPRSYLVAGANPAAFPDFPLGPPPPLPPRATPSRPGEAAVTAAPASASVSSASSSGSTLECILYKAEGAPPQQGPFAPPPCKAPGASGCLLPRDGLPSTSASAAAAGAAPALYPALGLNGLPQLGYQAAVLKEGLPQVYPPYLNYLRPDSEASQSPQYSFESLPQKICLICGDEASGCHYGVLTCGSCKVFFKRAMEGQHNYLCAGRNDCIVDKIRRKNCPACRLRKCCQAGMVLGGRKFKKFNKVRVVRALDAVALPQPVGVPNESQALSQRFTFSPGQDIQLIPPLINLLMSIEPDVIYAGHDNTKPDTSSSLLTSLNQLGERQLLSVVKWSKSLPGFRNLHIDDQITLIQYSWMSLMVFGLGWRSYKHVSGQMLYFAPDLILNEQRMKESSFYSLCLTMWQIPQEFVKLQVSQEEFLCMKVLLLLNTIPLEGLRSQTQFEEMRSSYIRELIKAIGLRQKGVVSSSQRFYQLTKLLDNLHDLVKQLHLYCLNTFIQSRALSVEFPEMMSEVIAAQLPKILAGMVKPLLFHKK
Procedure, shortened: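 Agonist mode, quantitative HTS format in a HEK 293T line expressing a UAS-controlled beta-lactamase reporter; 16 hr compound exposure at 37C in 2% charcoal-stripped FBS, then LiveBLAzer B/G FRET fluorescence.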

[11] = qHTS assay to identify small molecule antagonists of the progesterone receptor (PR) signaling pathway - cell viability counter screen (AID 1346798); note: series mostly up to about 92 µM; nearly all actives have a fitted effect of over 50% in size
Procedure, shortened: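 Same-well multiplex: after 16 hr at 37C with compound and R5020 stimulation, HEK293T cells carrying a UAS-bla reporter received LiveBLAzer substrate (2 hr RT), then CellTiter-Glo (30 min RT) for luminescent viability.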

[12] = qHTS assay to identify small molecule agonists of the progesterone receptor (PR) signaling pathway - cell viability counter screen (AID 1346799; calls by dose curve; note: nearly all actives have a fitted effect of over 45% in size)
Procedure, shortened: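 Counter screen for cytotoxicity: compound-treated PR-UAS-bla HEK293T cells (16 hr, 37C, 5% CO2) were assayed with CellTiter-Glo, luminescence measured after 30 min at room temperature.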

[13] = qHTS assay to identify small molecule antagonists of the TGF-beta/Smad signaling pathway - cell viability counter screen (AID 1346824); note: nearly all actives have a fitted effect of over 50% in size
Procedure, shortened: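 SBE-bla HEK 293T cells were plated overnight at 37 C, then given compounds in DMSO plus TGF-beta1 (added as 0.25 ng/mL solution) for 5 hr. After the bla read, CellTiter-Glo was added to the same wells and luminescence read after 30 min at room temperature.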

[14] = qHTS assay to identify small molecule agonists of the TGF-beta/Smad signaling pathway - cell viability counter screen (AID 1346829); note: top concentration of the series differs between compounds; nearly all actives have a fitted effect of over 45% in size
Procedure, shortened: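 CellTiter-Glo luminescence readout; SBE-bla HEK 293T cells, overnight plating, compound 5 hr at 37 C/5% CO2, then bla substrate 2 hr RT, then CellTiter-Glo 30 min RT.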

[15] = qHTS assay to identify small molecule agonists of the TGF-beta/Smad signaling pathway (AID 1346859; active = well fitted activation curve with a large enough effect in the signal ratio in the repeat runs, not every such curve was filed as active; the % refers to the signal ratio; note: series mostly up to about 77 µM)
Procedure, shortened: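 Smad-responsive beta-lactamase reporter cells (HEK 293T) received compounds from DMSO stocks after overnight attachment, were incubated 5 hr, then treated 2 hr with FRET substrate before dual-emission fluorescence measurement (405 nm excitation).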

[16] = biological target: Thyrotropin-releasing hormone receptor (Homo sapiens) (UniProt P34981); assay: qHTS assay to identify small molecule antagonists of the thyrotropin-releasing hormone receptor (TRHR) signaling pathway (AID 1346877; active = well fitted inhibition curve with a large enough effect in the repeat runs, not every such curve was filed as active; note: series mostly up to about 51 µM)
Chain of Thyrotropin-releasing hormone receptor (Homo sapiens) (P34981 whole entry, looked up): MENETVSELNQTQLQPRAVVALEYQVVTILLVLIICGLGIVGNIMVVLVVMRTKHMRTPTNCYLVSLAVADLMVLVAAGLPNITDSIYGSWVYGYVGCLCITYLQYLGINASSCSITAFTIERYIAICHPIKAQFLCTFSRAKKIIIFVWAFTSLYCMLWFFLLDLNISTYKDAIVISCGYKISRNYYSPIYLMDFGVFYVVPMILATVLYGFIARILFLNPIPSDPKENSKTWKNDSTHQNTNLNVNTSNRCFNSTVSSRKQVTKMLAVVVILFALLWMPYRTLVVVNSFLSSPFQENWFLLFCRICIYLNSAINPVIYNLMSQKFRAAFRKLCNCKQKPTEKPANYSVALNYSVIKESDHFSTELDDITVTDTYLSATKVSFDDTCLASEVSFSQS
Procedure, shortened: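 HEK293/TRHR cells, 18 h, 37 °C; Ca2+ dye 2 h; cpd 5 min RT; TRH 1 nM final; fluorescence read 3 min, 1 s intervals; 15 concs, triplicate.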

[17] = biological target: Estrogen receptor beta (Homo sapiens) (UniProt Q92731); assay: qHTS assay to identify small molecule antagonists of the estrogen receptor beta (ER-beta) signaling pathway (AID 1259378; active = well fitted inhibition curve with a large enough effect in the signal ratio in the repeat runs, not every such curve was filed as active; the % refers to the signal ratio)
Procedure, shortened: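 ER-beta-UAS-bla HEK293T (GripTite) cells in 2% charcoal-stripped FBS medium were preincubated 6 hr at 37C, dosed with compound, then stimulated with 1 nM E2 (final) for 16 hr; beta-lactamase reporter read by B/G FRET fluorescence after 2 hr substrate loading.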

[18] = qHTS assay to identify small molecule antagonists of the estrogen receptor beta (ER-beta) signaling pathway - cell viability counter screen (AID 1259382); note: series mostly up to about 92 µM; nearly all actives have a fitted effect of over 55% in size
Procedure, shortened: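 Luminescent ATP read-out (CellTiter-Glo, 30 min, RT) taken in the same wells as the bla reporter assay. HEK293T ER-beta-UAS-bla cells in 2% charcoal-stripped FBS were exposed to compounds with 1nM E2 for 16 hr at 37C.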

[19] = biological target: Progesterone receptor (Homo sapiens) (UniProt P06401); assay: qHTS assay to identify small molecule antagonists of the progesterone receptor (PR) signaling pathway (AID 1346795; active = well fitted inhibition curve with a large enough effect in the signal ratio in the repeat runs, not every such curve was filed as active; the % refers to the signal ratio)
Procedure, shortened: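 HEK293T PR-UAS-bla reporter cells in charcoal-stripped serum (2%) received compound after a 6 hr settling period, followed by R5020 agonist at 1 nM final; 16 hr incubation preceded the FRET substrate step and fluorescence measurement.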

[20] = biological target: Androgen receptor (Homo sapiens) (UniProt P10275); assay: qHTS assay to identify small molecule agonists of the androgen receptor (AR) signaling pathway in the presence of an antagonist (AID 1259381; calls by dose curve; note: nearly all actives have a fitted effect of over 15% in size)
Chain of Androgen receptor (Homo sapiens) (P10275 whole entry, looked up): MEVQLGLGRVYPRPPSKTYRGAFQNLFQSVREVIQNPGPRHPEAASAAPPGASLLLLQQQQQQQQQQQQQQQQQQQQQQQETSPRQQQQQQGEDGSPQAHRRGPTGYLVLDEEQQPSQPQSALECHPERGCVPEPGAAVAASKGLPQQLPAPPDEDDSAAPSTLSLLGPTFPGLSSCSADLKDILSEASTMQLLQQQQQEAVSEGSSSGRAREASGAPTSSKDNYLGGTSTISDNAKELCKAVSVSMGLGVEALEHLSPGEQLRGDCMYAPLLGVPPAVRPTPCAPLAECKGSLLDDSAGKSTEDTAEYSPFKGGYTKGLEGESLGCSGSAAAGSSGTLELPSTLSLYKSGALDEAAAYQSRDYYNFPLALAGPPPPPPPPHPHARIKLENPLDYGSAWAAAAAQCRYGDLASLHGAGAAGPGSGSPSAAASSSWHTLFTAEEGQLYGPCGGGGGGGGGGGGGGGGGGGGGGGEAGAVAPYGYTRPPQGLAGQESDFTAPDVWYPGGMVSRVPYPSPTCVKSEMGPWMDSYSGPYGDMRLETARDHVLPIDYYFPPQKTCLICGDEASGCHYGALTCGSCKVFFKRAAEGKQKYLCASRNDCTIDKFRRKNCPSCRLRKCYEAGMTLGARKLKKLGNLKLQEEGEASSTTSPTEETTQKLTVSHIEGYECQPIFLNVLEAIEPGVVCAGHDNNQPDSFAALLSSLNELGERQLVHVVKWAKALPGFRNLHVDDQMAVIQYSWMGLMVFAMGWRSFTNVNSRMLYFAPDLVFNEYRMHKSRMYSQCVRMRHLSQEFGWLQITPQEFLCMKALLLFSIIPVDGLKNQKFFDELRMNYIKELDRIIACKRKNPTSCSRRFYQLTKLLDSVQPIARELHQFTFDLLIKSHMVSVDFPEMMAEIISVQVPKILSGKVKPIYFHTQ
Procedure, shortened: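 Luciferase read-out (ONE-Glo, 30min room temperature) in MDA-kb2 MMTV-reporter cells; agonist mode run in presence of AR antagonist nilutamide, 3.0uM final. Compounds tested as 15-point series, 16hr exposure at 37C, 0% CO2.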

Measured: Potency

CCC(C)(C)C1CCC(OC)CC1 (configuration not stated)
not listed: [17] | [18] | [19] | [20]
inactive: all other assays above

COc1cc(C)cc(O)c1
not listed: [6] | [7] | [8] | [9] | [14] | [16] | [20]
inactive: all other assays above

Cc1ccccc1C(=O)O
inactive: [1] | [2] | [3] | [4] | [5] | [9] | [10] | [11] | [13] | [14] | [15]

COC[C@H](c1ccc(C(F)(F)F)cc1)N1CCN(C2(C)CCN(C(=O)c3c(C)ncnc3C)CC2)C[C@H]1C
active: [5] 2660 nM
not listed: [12] | [17] | [18] | [20]
inactive: all other assays above

C[C@H]1O[C@@H](n2cc(F)c(=O)[nH]c2=O)[C@H](O)[C@@H]1O
not listed: [6] | [12] | [17] | [20]
inactive: all other assays above

NS(=O)(=O)c1cc2c(cc1C(F)(F)F)NC(Cc1ccccc1)NS2(=O)=O (configuration not stated)
not listed: [6] | [12] | [14] | [17] | [18]
inactive: all other assays above

CCCCCCCCCCCCCCCCCCOCC(O)CO (configuration not stated)
not listed: [5] | [9] | [12] | [16] | [20]
inactive: all other assays above

CC1(C)OC(=O)Nc2ccc(Br)cc21
not listed: [3] | [16] | [17] | [18] | [19]
inactive: all other assays above
